Read-out in experiment [1]: Tissue Factor, F3 (gene 2152)
Kind of experiment: BSK_CASM3C_TissueFactor: BioMAP Diversity Plus: CASM3C Assay for Tissue Factor Biomarker Activity (AID 2283052).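 Further: cell surface tissue factor protein level read by ELISA.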 The conditions noted are these: primary human coronary artery smooth muscle cells; actives raise or lower the signal.

Read-out in experiment [2]: Interferon-gamma inducible Protein 10 (IP10), CXCL10 (gene 3627)
The experiment in a line: BSK_hDFCGF_IP10: BioMAP Diversity Plus: hDFCGF Assay for Interferon-gamma inducible Protein 10 (IP10) Biomarker Activity (AID 2283053). The conditions noted are these: primary human foreskin fibroblasts; actives raise or lower the signal. Put shortly:
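Cells: human dermal foreskin fibroblasts. Exposure: 24 h post-dosing. Detection: IP-10 ELISA, with values expressed against DMSO controls and fitted in both directions.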

Read-out in experiment [3]: Urokinase-type plasminogen activator receptor (uPAR), PLAUR (gene 5329)
Kind of experiment: BSK_CASM3C_uPAR: BioMAP Diversity Plus: CASM3C Assay for Urokinase-type plasminogen activator receptor (uPAR) Biomarker Activity (AID 2283054).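 Further: cell-surface uPAR protein level quantified by ELISA.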 The conditions noted are these: primary human coronary artery smooth muscle cells; actives raise or lower the signal.

Read-out in experiment [4]: Vascular cell adhesion molecule 1 (VCAM1), VCAM1 (gene 7412)
Kind of experiment: BSK_CASM3C_VCAM1: BioMAP Diversity Plus: CASM3C Assay for Vascular cell adhesion molecule 1 (VCAM1) Biomarker Activity (AID 2283055).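 Further: VCAM-1 protein level quantified by ELISA on the cells.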 The conditions noted are these: primary human coronary artery smooth muscle cells; actives raise or lower the signal.

Read-out in experiment [5]: Collagen III, COL3A1 (gene 1281)
The experiment in a line: BSK_hDFCGF_CollagenIII: BioMAP Diversity Plus: hDFCGF Assay for Collagen III Biomarker Activity (AID 2283056). Conditions: primary human foreskin fibroblasts; actives raise or lower the signal. Put shortly:
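Response relative to DMSO, fitted in both directions, reflects ELISA-measured collagen III in human primary skin fibroblasts 24 h after compound addition.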

Read-out in experiment [6]: Epidermal growth factor receptor (EGFR), EGFR (gene 1956)
The experiment in a line: BSK_hDFCGF_EGFR: BioMAP Diversity Plus: hDFCGF Assay for Epidermal growth factor receptor (EGFR) Biomarker Activity (AID 2283057). Conditions: primary human foreskin fibroblasts; actives raise or lower the signal. The method, boiled down:
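Dosing human primary skin fibroblasts, then measuring surface EGFR by ELISA at 24 h, gives the endpoint; gains and losses relative to DMSO were fitted in both directions.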

Experiment [7] is described as follows: BSK_hDFCGF_Proliferation: Cell Proliferation Assessment in the BioMAP Diversity Plus: hDFCGF Assay (AID 2283059).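 Further: curves fitted for both rise and fall of signal versus DMSO baseline.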 Conditions: primary human foreskin fibroblasts. Put shortly:
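Sub-confluent human foreskin fibroblast cultures receive test chemical […]. Relative cell number is quantified by sulforhodamine B staining (0.1%, after 10% TCA fixation) at 560 nm, with bidirectional fitting referenced to DMSO.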

Read-out in experiment [8]: Macrophage colony-stimulating factor (MCSF), CSF1 (gene 1435)
The experiment in a line: BSK_hDFCGF_MCSF: BioMAP Diversity Plus: hDFCGF Assay for Macrophage colony-stimulating factor (MCSF) Biomarker Activity (AID 2283060). Conditions: primary human foreskin fibroblasts; actives raise or lower the signal. Put shortly:
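fibroblasts (human foreskin, primary), 24 h post-dose; M-CSF by ELISA; bidirectional fit, DMSO = baseline.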

Experiment [9] is described as follows: BSK_hDFCGF_SRB: Viability Assessment in the BioMAP Diversity Plus: hDFCGF Assay (AID 2283061).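 Further: cells exposed to compound for 24 h before the read.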 Conditions: primary human foreskin fibroblasts. Put shortly: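 SRB-based viability read on primary human skin fibroblasts at 24 h: TCA fixation, 0.1% dye, 560 nm. Gain or loss of signal is fitted against the DMSO negative control.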
Read-out in experiment [10]: TIMP metallopeptidase inhibitor 1 (TIMP1), TIMP1 (gene 7076)
Kind of experiment: BSK_hDFCGF_TIMP1: BioMAP Diversity Plus: hDFCGF Assay for TIMP metallopeptidase inhibitor 1 (TIMP1) Biomarker Activity (AID 2283062). The conditions noted are these: primary human foreskin fibroblasts; actives raise or lower the signal. Put shortly: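 Bidirectional curve fitting against DMSO baseline yielded this endpoint, based on ELISA detection of TIMP-1 in primary human foreskin fibroblasts exposed to compound for 24 h.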

Read-out in experiment [11]: Monokine induced gamma interferon (MIG), CXCL9 (gene 4283)
Kind of experiment: BSK_hDFCGF_MIG: BioMAP Diversity Plus: hDFCGF Assay for Monokine induced gamma interferon (MIG) Biomarker Activity (AID 2283063). Conditions: primary human foreskin fibroblasts; actives raise or lower the signal. The method, boiled down:
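Endpoint derived by bidirectional fitting relative to DMSO; MIG quantified via ELISA in primary human foreskin fibroblasts harvested 24 h after dosing.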

Read-out in experiment [12]: Matrix Metallopeptidase 1 (MMP1), MMP1 (gene 4312)
The experiment in a line: BSK_hDFCGF_MMP1: BioMAP Diversity Plus: hDFCGF Assay for Matrix Metallopeptidase 1 (MMP1) Biomarker Activity (AID 2283064). The conditions noted are these: primary human foreskin fibroblasts; actives raise or lower the signal. The method, boiled down: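 ELISA read-out of MMP1 from human foreskin fibroblasts (primary skin cells), 24 h post-dose. Gain or loss of signal was fitted bidirectionally versus DMSO negative control; cytotoxicity was checked by SRB in parallel cultures.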

Read-out in experiment [13]: Vascular cell adhesion molecule 1 (VCAM1), VCAM1 (gene 7412)
The experiment in a line: BSK_hDFCGF_VCAM1: BioMAP Diversity Plus: hDFCGF Assay for Vascular cell adhesion molecule 1 (VCAM1) Biomarker Activity (AID 2283065).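 On AC50: VCAM-1 protein level quantified by ELISA after 24 h chemical exposure.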 Conditions: primary human foreskin fibroblasts; actives raise or lower the signal. Put shortly:
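Measured after 24 h chemical treatment of primary human skin fibroblasts, VCAM-1 was detected by ELISA and concentration-response analysed in both directions versus DMSO vehicle.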

Read-out in experiment [14]: Plasminogen activator inhibitor-1 (PAI1), SERPINE1 (gene 5054)
The experiment in a line: BSK_hDFCGF_PAI1: BioMAP Diversity Plus: hDFCGF Assay for Plasminogen activator inhibitor-1 (PAI1) Biomarker Activity (AID 2283066). Conditions: primary human foreskin fibroblasts; actives raise or lower the signal. The method, boiled down: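 Fibroblasts from human foreskin were treated with test chemical. After 24 h, PAI-1 was measured by ELISA. Activity was fitted in both directions relative to DMSO.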

Read-out in experiment [15]: Intercellular Adhesion Molecule 1 (ICAM1), ICAM1 (gene 3383)
The experiment in a line: BSK_KF3CT_ICAM1: BioMAP Diversity Plus: KF3CT Assay for Intercellular Adhesion Molecule 1 (ICAM1) Biomarker Activity (AID 2283067). The conditions noted are these: primary human keratinocytes with fibroblasts; actives raise or lower the signal. Put shortly:
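Bidirectional curve fitting against a DMSO baseline was applied to ICAM-1 ELISA signal from primary human skin co-cultures harvested 24 h after treatment, with SRB staining of parallel wells for overt cytotoxicity.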

Read-out in experiment [16]: Interferon-gamma inducible Protein 10 (IP10), CXCL10 (gene 3627)
The experiment in a line: BSK_KF3CT_IP10: BioMAP Diversity Plus: KF3CT Assay for Interferon-gamma inducible Protein 10 (IP10) Biomarker Activity (AID 2283068). The conditions noted are these: primary human keratinocytes with fibroblasts; actives raise or lower the signal. The method, boiled down: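 ELISA read-out of IP-10 after 24 h chemical dosing of human skin primary co-culture (keratinocytes, foreskin fibroblasts). Gain or loss of signal relative to DMSO, bidirectional curve fit.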

Experiment [17] in a line: BSK_KF3CT_SRB: Viability Assessment in the BioMAP Diversity Plus: KF3CT Assay (AID 2283069).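 Further: total protein by sulforhodamine B staining as a cytotoxicity measure; fitted for both signal gain and loss against DMSO baseline.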 Conditions: primary human keratinocytes with fibroblasts. The method, boiled down:
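SRB read-out at 560 nm (0.1% stain, TCA-fixed cells) gauges overt cytotoxicity in a human skin keratinocyte–fibroblast co-culture 24 h post-dosing. Signal change was fitted bidirectionally relative to DMSO control.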

Read-out in experiment [18]: Interleukin-1 alpha (IL1a), IL1A (gene 3552)
The experiment in a line: BSK_KF3CT_IL1a: BioMAP Diversity Plus: KF3CT Assay for Interleukin-1 alpha (IL1a) Biomarker Activity (AID 2283070). Conditions: primary human keratinocytes with fibroblasts; actives raise or lower the signal. Put shortly: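 Primary skin co-culture (keratinocytes, foreskin fibroblasts), 24 h exposure; ELISA for IL-1a; bidirectional curve fit vs DMSO.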

Read-out in experiment [19]: TIMP metallopeptidase inhibitor 2 (TIMP2), TIMP2 (gene 7077)
The experiment in a line: BSK_KF3CT_TIMP2: BioMAP Diversity Plus: KF3CT Assay for TIMP metallopeptidase inhibitor 2 (TIMP2) Biomarker Activity (AID 2283071). Conditions: primary human keratinocytes with fibroblasts; actives raise or lower the signal. The method, boiled down: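 Chemicals were dosed onto human skin primary co-cultures of keratinocytes and foreskin fibroblasts, and TIMP-2 was measured by ELISA after 24 hours. Activity in either direction was fitted relative to DMSO.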

Calls of active or inactive are those of the source. How the source made its calls: active means hit-call score of the fitted dose curve at least 0.9, where 1 is the maximum; inactive means score below 0.9.

As to `CC(C)C1(C)N=C(c2ncccc2C(=O)O)NC1=O` (configuration not stated), the result in experiment [1], in [2], in experiment [3], in experiment [4], in [5] and in [6] was inactive. For the same molecule, the result in [7], in experiment [8], in experiment [9], in experiment [10], in experiment [11] and in [12] was inactive. Also, the result in experiment [13], in experiment [14], in experiment [15], in [16], in experiment [17] and in experiment [18] was inactive. The outcome in [19] was inactive.

Usually AC50 stands for the concentration at which the activity in the assay is half-maximal. Consider `CC(C)=CC1C(C(=O)OCc2coc(Cc3ccccc3)c2)C1(C)C` (configuration not stated), for which the result in experiment [1], in [3], in experiment [4], in experiment [6], in [9] and in [10] was inactive. Besides, the result in experiment [11], in experiment [12], in experiment [13], in experiment [14], in [15] and in experiment [16] was inactive. The result in experiment [17], in experiment [18] and in [19] was inactive. The AC50 in experiment [2] was 3.97 µM (active); in experiment [5], 12.2 µM (active); in experiment [7], 15 µM (active); in experiment [8], 11.1 µM (active).

For the molecule `N#Cc1c[nH]cc1-c1cccc2c1OC(F)(F)O2`, the result in experiment [1], in experiment [2], in experiment [3], in [4], in experiment [5] and in experiment [6] was inactive. Moreover, the outcome in experiment [10], in [11], in [14], in experiment [15], in experiment [16] and in [17] was inactive. Also, the outcome in [18] and in experiment [19] was inactive. Further, the AC50 was 8.88 µM (active) in experiment [8], 5.56 µM (active) in experiment [9], 5.28 µM (active) in experiment [12] and 5.39 µM (active) in experiment [13].

For the molecule `CC1(C)C(C(=O)OC(C#N)c2cccc(Oc3ccccc3)c2)C1(C)C` (configuration not stated), the result in [1], in experiment [2], in [3], in experiment [4], in [5] and in experiment [6] was inactive. For the same molecule, the result in experiment [8], in experiment [9], in experiment [10], in experiment [11], in [13] and in experiment [14] was inactive. In addition, the result in experiment [15], in experiment [16], in experiment [17], in experiment [18] and in [19] was inactive. Also, the AC50 was 8.2 µM (active) in experiment [7] and 3.02 µM (active) in experiment [12].

As for `CC(C)N1C(=O)N(c2ccccc2)CSC1=NC(C)(C)C`, the result in experiment [1], in [3], in experiment [4], in experiment [6], in experiment [8] and in [10] was inactive. The result in experiment [12], in experiment [14], in [15] and in experiment [19] was inactive. For the same molecule, the AC50 in experiment [2] was 15.7 µM (active); in experiment [5], 26.7 µM (active); in [7], 32 µM (active); in [9], 32.7 µM (active); in [11] it was 31.6 µM (active); in [13], 32.1 µM (active). Moreover, the AC50 in [16] was 33.2 µM (active); in experiment [17], 30.8 µM (active); in experiment [18], 26.3 µM (active).

As to `Cn1c(-c2ccccc2)cc(-c2ccccc2)[n+]1C`, the result in [1], in experiment [2], in [3], in experiment [4], in experiment [6] and in [9] was inactive. Besides, the outcome in [11], in [12], in [13], in experiment [14], in experiment [15] and in [17] was inactive. The outcome in experiment [18] was inactive. In addition, the AC50 in experiment [5] is 10.1 µM (active); in experiment [7], 5.37 µM (active); in experiment [8], 5.47 µM (active); in [10] it was 20 µM (active); in experiment [16], 7.72 µM (active); in experiment [19], 23.8 µM (active).

Turning to `CCOP(=O)(OCC)Oc1nc(Cl)c(Cl)cc1Cl`, the result in experiment [1], in experiment [3], in [4], in experiment [6], in experiment [10] and in [11] was inactive. In addition, the result in [12], in [15] and in [18] was inactive. The AC50 was 20 µM (active) in experiment [2]; 3.97 µM (active) in experiment [5]; 12 µM (active) in experiment [7]; 5.14 µM (active) in experiment [8]; 36.3 µM (active) in experiment [9]; 18.4 µM (active) in [13]. In addition, the AC50 in [14] is 20 µM (active); in [16], 19 µM (active); in experiment [17], 8.75 µM (active); in [19] it was 32.9 µM (active).

The record behind these values is PubChem BioAssay (EPA / NIEHS).
